Reference: PubChem BioAssay
Calls of active or inactive are those of the source.

Experiments:
[1] = optical density shifts of acrAB sulA E. coli – strain DRC41, OD650, 48 h, E. coli filamentation inducer project, primary screen (AID 1152); conditions: higher = more signal, called active from +8 up or from −8 down;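 note: E. coli MC1000 strain DRC41 lacking acrAB efflux pump and sulA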
[2] = probe aLefty1 binding on compound microarray – biochemical, small-molecule microarray, 635/667 nm fluorescence, primary screen (AID 1153); conditions: higher = more signal;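 note: score merges spot fluorescence with signal-to-noise ratio from the scanned slide images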
[3] = plasmodial surface anion channel blockers, osmotic lysis – cell-based, P. falciparum Indochina, OD700, 1 h, primary screen (AID 1154); conditions: P. falciparum Indochina infected RBC osmotic lysis, higher = more signal, called active from +8 up or from −8 down
[4] = plasmodial surface anion channel blockers, osmotic lysis – cell-based, P. falciparum Indochina, OD700, 2 h, primary screen (AID 1155);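 note: lysis reports solute entry through the parasite surface anion channel PSAC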; conditions: P. falciparum Indochina infected erythrocytes, higher = more signal, called active from +8 up or from −8 down
[5] = changes in parasitized red cell lysis, either direction – P. falciparum Indochina, OD700, 3 h, PSAC antagonist project, primary screen (AID 1156); conditions: P. falciparum-infected erythrocytes, osmotic lysis, higher = more signal, called active from +8 up or from −8 down
[6] = plasmodial surface anion channel blockers, osmotic lysis – cell-based, P. falciparum Indochina, OD700, 18 h, primary screen (AID 1157); conditions: P. falciparum Indochina infected erythrocytes, osmotic lysis OD700, 18 h; higher = more signal, called active from +8 up or from −8 down
[7] = S6 kinase pathway phospho-S6 level changes – cell-based, A549, cytoblot, luminescence, serum-stimulated, primary screen (AID 1158); conditions: 5 h, higher = more signal;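 note: serum-stimulated A549 lung adenocarcinoma cells; signal is phosphorylated S6 detected by cytoblot immunostaining with HRP secondary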
[8] = molecular target: NADPH oxidase 2 (Homo sapiens) (UniProt P04839); assay: compounds shifting NOX2 Amplex Red fluorescence – cell-based, HEK293-NOX2, PMA-stimulated, NOX inhibitor project, primary screen (AID 1159); conditions: 45 min, higher = more signal, called active from +8 up or from −8 down; note: test concentration not given here
Sequence of NADPH oxidase 2 (Homo sapiens) (P04839 whole entry, looked up): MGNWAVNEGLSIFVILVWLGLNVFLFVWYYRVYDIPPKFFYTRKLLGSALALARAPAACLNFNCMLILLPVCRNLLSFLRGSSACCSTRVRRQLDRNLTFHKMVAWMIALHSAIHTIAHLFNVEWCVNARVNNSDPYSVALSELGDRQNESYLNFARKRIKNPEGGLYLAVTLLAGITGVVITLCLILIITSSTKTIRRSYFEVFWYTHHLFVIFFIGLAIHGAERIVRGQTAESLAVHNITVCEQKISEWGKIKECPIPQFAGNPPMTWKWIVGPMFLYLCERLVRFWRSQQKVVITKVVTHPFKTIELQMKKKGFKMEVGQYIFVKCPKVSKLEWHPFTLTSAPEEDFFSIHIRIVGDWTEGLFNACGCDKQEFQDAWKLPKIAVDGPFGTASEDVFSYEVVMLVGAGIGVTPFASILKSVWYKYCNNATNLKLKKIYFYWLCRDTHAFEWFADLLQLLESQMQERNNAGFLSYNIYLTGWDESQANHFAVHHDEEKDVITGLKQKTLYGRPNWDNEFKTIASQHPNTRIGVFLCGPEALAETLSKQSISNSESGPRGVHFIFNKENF

[9] = molecular target: NADPH oxidase 4 (Homo sapiens) (UniProt Q9NPH5); assay: compounds shifting NOX4 Amplex Red fluorescence – cell-based, HEK293-NOX4, tetracycline-induced, NOX inhibitor project, primary screen (AID 1160); conditions: HEK293-NOX4, Amplex Red H2O2 fluorescence, 45 min; higher = more signal, called active from +8 up or from −8 down
Sequence of NADPH oxidase 4 (Homo sapiens) (Q9NPH5 whole entry, looked up): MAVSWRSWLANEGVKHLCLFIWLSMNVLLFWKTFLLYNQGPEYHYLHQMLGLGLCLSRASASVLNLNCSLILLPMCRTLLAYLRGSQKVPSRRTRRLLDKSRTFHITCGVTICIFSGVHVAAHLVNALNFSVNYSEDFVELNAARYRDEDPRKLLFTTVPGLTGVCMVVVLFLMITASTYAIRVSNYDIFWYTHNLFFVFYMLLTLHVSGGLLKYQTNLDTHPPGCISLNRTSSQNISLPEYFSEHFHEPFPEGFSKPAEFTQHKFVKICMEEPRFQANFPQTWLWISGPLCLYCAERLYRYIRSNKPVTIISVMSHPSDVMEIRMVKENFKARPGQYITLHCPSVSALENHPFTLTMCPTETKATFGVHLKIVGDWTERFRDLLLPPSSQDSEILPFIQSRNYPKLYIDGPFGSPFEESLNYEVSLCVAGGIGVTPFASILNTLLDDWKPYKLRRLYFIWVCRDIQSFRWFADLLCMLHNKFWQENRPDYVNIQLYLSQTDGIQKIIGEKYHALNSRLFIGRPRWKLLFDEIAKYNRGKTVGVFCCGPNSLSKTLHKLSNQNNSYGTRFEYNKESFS

[10] = molecular target: NADPH oxidase 5 (Homo sapiens) (UniProt Q96PH1); assay: compounds shifting NOX5 Amplex Red fluorescence – cell-based, HEK293-NOX5, NOX inhibitor project, primary screen (AID 1161); conditions: HEK293-NOX5, ionomycin, 45 min, higher = more signal
Sequence of NADPH oxidase 5 (Homo sapiens) (Q96PH1 whole entry, looked up): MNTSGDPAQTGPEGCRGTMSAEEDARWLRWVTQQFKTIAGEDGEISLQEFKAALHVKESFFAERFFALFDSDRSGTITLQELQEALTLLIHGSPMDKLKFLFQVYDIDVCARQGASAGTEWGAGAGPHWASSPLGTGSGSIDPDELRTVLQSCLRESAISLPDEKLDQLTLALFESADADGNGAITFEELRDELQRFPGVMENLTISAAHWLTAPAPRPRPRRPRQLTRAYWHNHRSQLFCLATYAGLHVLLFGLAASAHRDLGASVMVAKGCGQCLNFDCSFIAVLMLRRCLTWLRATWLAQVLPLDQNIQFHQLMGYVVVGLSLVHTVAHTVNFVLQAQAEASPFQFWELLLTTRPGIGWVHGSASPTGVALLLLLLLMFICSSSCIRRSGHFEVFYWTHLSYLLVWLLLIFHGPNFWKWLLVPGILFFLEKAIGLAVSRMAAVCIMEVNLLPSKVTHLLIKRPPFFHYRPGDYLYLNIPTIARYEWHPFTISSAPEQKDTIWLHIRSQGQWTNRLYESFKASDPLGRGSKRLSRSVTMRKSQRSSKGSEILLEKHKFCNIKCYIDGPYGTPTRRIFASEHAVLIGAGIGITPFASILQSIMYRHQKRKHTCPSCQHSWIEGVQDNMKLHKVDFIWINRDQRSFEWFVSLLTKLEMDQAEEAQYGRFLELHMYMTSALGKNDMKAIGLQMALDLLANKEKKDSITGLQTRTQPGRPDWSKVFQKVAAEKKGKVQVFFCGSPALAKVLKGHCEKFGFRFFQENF

[11] = compound effects on lung adenocarcinoma cell viability – A549, calcein-AM fluorescence, 48 h, basal, profiling panel (AID 1162); conditions: higher = more signal; note: test concentration not given here
[12] = compound effects on differentiated 3T3-L1 adipocyte viability – cell-based, 3T3-L1 adipocytes, calcein-AM fluorescence, 48 h, basal, profiling panel (AID 1163); conditions: 3T3-L1 adipocytes viability, higher = more signal; note: test concentration not given here
[13] = compound effects on hepatocellular carcinoma cell viability – HepG2, calcein-AM fluorescence, 48 h, basal, profiling panel (AID 1164); conditions: higher = more signal; note: test concentration not given here
[14] = compound effects on multiple myeloma cell viability – MM1S, calcein-AM fluorescence, 48 h, basal, profiling panel (AID 1165); conditions: higher = more signal; note: test concentration not given here
[15] = calcein-AM signal in unstimulated myeloma cells – cell-based, calcein-AM fluorescence, 48 h, PK04 Diversity Set, profiling panel (AID 1166); conditions: RPMI8226 myeloma viability, higher = more signal;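 note: cells grown under basal conditions without added stimulus; test concentration not given here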
[16] = JC-1 mitochondrial signal, unstimulated HepG2 cells – cell-based, JC-1 fluorescence, 24 h, 100 nL compound, profiling panel (AID 1167); conditions: HepG2 mitochondrial potential, higher = more signal; note: test concentration not given here
[17] = JC-1 mitochondrial signal, unstimulated adipocytes – cell-based, JC-1 fluorescence, 3T3-L1 adipocytes, 24 h, 100 nL compound, profiling panel (AID 1168); conditions: JC-1 mitochondrial fluorescence, higher = more signal, called active from +8 up or from −8 down; note: test concentration not given here
[18] = JC-1 mitochondrial signal, unstimulated myeloma cells – cell-based, JC-1 fluorescence, RPMI8226, 24 h, 100 nL compound, profiling panel (AID 1169); conditions: JC-1 mitochondrial potential fluorescence, higher = more signal; note: test concentration not given here
[19] = JC-1 mitochondrial signal, unstimulated MM1S myeloma – cell-based, JC-1 fluorescence, 24 h, 100 nL compound, profiling panel (AID 1170); conditions: MM1S mitochondrial potential, higher = more signal; note: test concentration not given here
[20] = resazurin metabolic signal in A549 cells – cell-based, resazurin fluorescence, 24 h, PK04 Diversity Set, profiling panel (AID 1171); conditions: A549 viability, higher = more signal, called active from +8 up or from −8 down; note: test concentration not given here

Structure (SMILES)	z-score [1]	composite z-score [2]	z-score [3]	z-score [4]	z-score [5]	z-score [6]	z-score [7]	z-score [8]	z-score [9]	z-score [10]	z-score [11]	z-score [12]	z-score [13]	z-score [14]	z-score [15]	z-score [16]	z-score [17]	z-score [18]	z-score [19]	z-score [20]
C=C(CCCC)/C(=C/C[C@H](OC(=O)c1ccncc1)c1ccc(CO)o1)c1cc(C(=O)OC)ccc1OC	-0.432 (inactive)	0.178	4.31 (inactive)	0.756 (inactive)	2.04 (inactive)	0.332 (inactive)	-0.247	-0.582 (inactive)	-0.903 (inactive)	-1.57	-0.705	-0.0954	-0.677	-3.18	-1.04	-0.132	-0.991 (inactive)	-0.375	-0.207	-0.401 (inactive)
N#Cc1ccc(NN2C(C(O)c3ccco3)C=CC3C(=O)N(c4ccccc4)C(=O)C32)cc1 (stereo not given)	-4.51 (inactive)	0.135	7.71 (inactive)	1.67 (inactive)	1.12 (inactive)	0.826 (inactive)	-0.555	-0.911 (inactive)	-4.51 (inactive)	-2.69	-0.121	-0.908	1.26	-0.372	-0.197	-0.764	-0.829 (inactive)	0.45	0.121	-0.2 (inactive)
C=CCNC(=O)[C@@H]1[C@H]2C(=O)O[C@H](c3ccccc3)[C@H](c3ccccc3)N2[C@H](c2ccc(O)cc2)[C@@]12C(=O)Nc1ccc(C#CCCO)cc12	1.79 (inactive)	-0.495	2.1 (inactive)	-0.785 (inactive)	-0.534 (inactive)	-1.86 (inactive)	0.727	0.422 (inactive)	-0.449 (inactive)	0.425	0.47	0.79	-0.168	-0.21	-0.719	-0.931	-0.296 (inactive)	-0.456	-0.388	1.01 (inactive)
COCCOC(=O)N1C(=O)[C@@]2(c3cc(C#CCCO)ccc31)[C@H](C(=O)N1CCc3cc(OC)c(OC)cc3C1)[C@H]1C(=O)O[C@H](c3ccccc3)[C@H](c3ccccc3)N1[C@@H]2c1ccc(OCCO)cc1	1.42 (inactive)	0.113	4.67 (inactive)	1.02 (inactive)	0.138 (inactive)	-0.0492 (inactive)	1.26	1.35 (inactive)	1.07 (inactive)	1.44	1.31	1.05	1.15	0.214	1.23	-0.495	1.21 (inactive)	-0.532	-0.901	0.86 (inactive)
O=C1N(CCS(=O)(=O)c2ccccc2)c2ccccc2[C@H]2OC(c3ccc(OCCCO)cc3)=N[C@@]12CCS(=O)(=O)c1ccccc1	0.401 (inactive)	0.582	28.2 (active)	26.3 (active)	3.35 (inactive)	4.36 (inactive)	-0.357	1.76 (inactive)	0.492 (inactive)	1.46	0.571	0.771	0.504	0.201	-0.0504	-0.38	2.29 (inactive)	-0.371	-1.23	0.789 (inactive)
CCOC(=O)C1=CCC(c2cccc(Cl)c2)O1 (stereo not given)	-0.504 (inactive)	0.152	14.9 (active)	1.02 (inactive)	0.75 (inactive)	-0.244 (inactive)	1.61	-4.41 (inactive)	-1.37 (inactive)	-3.51	-1	0.464	-0.531	-0.488	-1.15	-0.454	-0.627 (inactive)	0.96	-0.472	1.16 (inactive)
CN1C(=O)C2C=CC(C(O)C3CCCCC3)N(N(c3ccccc3)c3ccccc3)C2C1=O (stereo not given)	-1.11 (inactive)	0.344	0.801 (inactive)	1.09 (inactive)	0.332 (inactive)	0.926 (inactive)	-1.47	-0.557 (inactive)	-0.635 (inactive)	-0.0135	-0.42	-0.88	0.149	0.241	-0.758	-0.954	-1.2 (inactive)	-0.361	-0.365	-0.361 (inactive)
CO[C@H]1O[C@H](CO)[C@@H](OC(=O)c2ccc(Br)cc2)[C@@H]2OC(=O)[C@H](Cc3cccc(Br)c3)C/C=C/C[C@@H](Cc3cccc(Br)c3)C(=O)O[C@@H]12	-0.681 (inactive)	0.415	1.56 (inactive)	0.624 (inactive)	-0.778 (inactive)	0.484 (inactive)	-0.0043	-0.129 (inactive)	0.211 (inactive)	0.875	-0.0692	1.09	-0.542	-1.82	-3.5	-3.52	-0.442 (inactive)	0.229	-0.698	-0.932 (inactive)
